Experimental data as given in PubChem BioAssay AID1159580 (chemical genetic matrix, 2015).
The whole screen tested about 5,500 compounds, of which about 2,000 (36%) were called active. Roughly 18% stayed inconclusive and do not appear here. Cut-off read from the data, not from the text of the source: active = normalized growth mostly below about 0.91 (no sharp cut-off); inconclusive = no clear call, values can overlap the other calls; inactive = mostly above about 0.92. This is one part of the list.

Assay: chemical genetic growth profiling, strain panel (AID 1159580);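 note: tested at 20 µM; growth read once vehicle control cultures reached saturation at 30 °C; 1 = growth at the plate median or of vehicle wells; lower values mean less growth of the strain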
Details: S. cerevisiae deletion strains, growth OD
[1] = locus YDL101C, strain DUN1, active compounds read low
[2] = locus YHR030C, strain SLT2, active compounds read low
[3] = locus YAL013W, strain DEP1, active compounds read low
[4] = locus YBR229C, strain ROT2, active compounds read low
[5] = locus YDR150W, strain NUM1, active compounds read low
[6] = locus YEL061C, strain CIN8, active compounds read low
[7] = locus YGR078C, strain PAC10, active compounds read low
[8] = locus YGR229C, strain SMI1, active compounds read low
[9] = locus YHR087W, strain rtc3, active compounds read low
[10] = locus YJR043C, strain POL32, active compounds read low
[11] = locus YJR075W, strain HOC1, active compounds read low
[12] = locus YLR039C, strain RIC1, active compounds read low
[13] = locus YLR058C, strain SHM2 (second series), active compounds read low
[14] = locus YLR085C, strain ARP6, active compounds read low
[15] = locus YLR262C, strain YPT6, active compounds read low
[16] = locus YML094W, strain GIM5, active compounds read low
[17] = locus YMR219W, strain ESC1, active compounds read low
[18] = locus YMR263W, strain SAP30, active compounds read low
[19] = locus YNL153C, strain GIM3, active compounds read low
[20] = locus YNL298W, strain CLA4 (second series), active compounds read low
[21] = locus YNL322C, strain KRE1, active compounds read low
[22] = locus YNR030W, strain Alg12, active compounds read low
[23] = locus YOL006C, strain TOP1, active compounds read low
[24] = locus YPL055C, strain LGE1, active compounds read low
[25] = locus YPL241C, strain CIN2, active compounds read low
[26] = locus YPR135W, strain CTF4, active compounds read low

Measured: normalized growth

CC(=O)Nc1ccc(S(=O)(=O)Nc2ccccc2Oc2ccc(Cl)cc2Cl)cc1
inactive: locus YAR019C, strain CDC15, active compounds read low 0.998 | locus YBL105C, strain PKC1, active compounds read low 0.996 | locus YBR135W, strain CKS1, active compounds read low 0.993 | locus YBR136W, strain MEC1, active compounds read low 0.993 | locus YBR160W, strain CDC28, active compounds read low 0.996 | locus YDL017W, strain CDC7, active compounds read low 0.997 | locus YDL028C, strain MPS1, active compounds read low 0.995 | [1] 1 | locus YDL108W, strain KIN28, active compounds read low 0.999 | locus YDL132W, strain cdc53, active compounds read low 0.995 | locus YDL214C, strain PRR2, active compounds read low 0.984 | locus YDR052C, strain DBF4, active compounds read low 0.993 | locus YDR054C, strain cdc34, active compounds read low 0.986 | locus YDR226W, strain ADK1, active compounds read low 1 | locus YDR477W, strain SNF1, active compounds read low 0.983 | locus YER123W, strain YCK3, active compounds read low 1.02 | locus YER133W, strain GLC7, active compounds read low 0.991 | locus YFL009W, strain cdc4, active compounds read low 0.993 | locus YFL029C, strain CAK1, active compounds read low 0.985 | locus YFR003C, strain YPI1, active compounds read low 0.999 | locus YFR019W, strain FAB1, active compounds read low 0.993 | locus YFR028C, strain CDC14, active compounds read low 0.993 | locus YGR040W, strain KSS1, active compounds read low 0.986 | locus YGR052W, strain FMP48, active compounds read low 1.09 | locus YGR092W, strain DBF2, active compounds read low 1 | [2] 1 | locus YHR079C, strain IRE1, active compounds read low 1.01 | locus YHR082C, strain KSP1, active compounds read low 1.04 | locus YHR205W, strain SCH9, active compounds read low 0.987 | locus YIL147C, strain SLN1, active compounds read low 0.992 | locus YJL095W, strain BCK1, active compounds read low 1.03 | locus YJL128C, strain PBS2, active compounds read low 0.965 | locus YJL157C, strain FAR1, active compounds read low 0.992 | locus YJR016C, strain ILV3, active compounds read low 0.996 | locus YJR066W, strain TOR1 (second series), active compounds read low 0.97 | locus YJR066W, strain TOR1, active compounds read low 1.01 | locus YKL048C, strain ELM1, active compounds read low 0.986 | locus YKL067W, strain YNK1, active compounds read low 0.985 | locus YKL101W, strain HSL1, active compounds read low 0.98 | locus YKL193C, strain SDS22, active compounds read low 0.994 | locus YKL203C, strain TOR2, active compounds read low 1.04 | locus YLR113W, strain HOG1, active compounds read low 0.959 | locus YLR133W, strain CKI1, active compounds read low 0.98 | locus YLR403W, strain SFP1, active compounds read low 0.995 | locus YML070W, strain DAK1, active compounds read low 1.01 | locus YMR001C, strain CDC5, active compounds read low 0.999 | locus YMR205C, strain PFK2 (second series), active compounds read low 0.99 | locus YMR277W, strain FCP1, active compounds read low 0.995 | locus YNL006W, strain LST8, active compounds read low 0.999 | locus YNL020C, strain ARK1, active compounds read low 0.992 | locus YNL161W, strain CBK1, active compounds read low 0.995 | locus YNL183C, strain NPR1, active compounds read low 1.01 | locus YNL207W, strain RIO2, active compounds read low 0.995 | locus YNL222W, strain SSU72, active compounds read low 0.995 | locus YNL307C, strain MCK1 (second series), active compounds read low 1.01 | locus YOL078W, strain AVO1, active compounds read low 0.995 | locus YOL136C, strain PFK27, active compounds read low 1 | locus YOR061W, strain CKA2, active compounds read low 0.98 | locus YOR119C, strain RIO1, active compounds read low 0.994 | locus YOR231W, strain MKK1, active compounds read low 0.994 | locus YOR329C, strain SCD5, active compounds read low 0.999 | locus YPL031C, strain PHO85, active compounds read low 0.995 | locus YPL153C, strain RAD53, active compounds read low 0.994 | locus YPL204W, strain HRR25, active compounds read low 0.996 | locus YPL209C, strain IPL1, active compounds read low 0.998 | locus YPL256C, strain CLN2, active compounds read low 0.929 | locus YPR025C, strain CCL1, active compounds read low 0.996 | locus YPR106W, strain ISR1, active compounds read low 0.998 | locus YPR111W, strain DBF20, active compounds read low 0.99 | strain NNK1, active compounds read low 0.994 | strain TSCII, active compounds read low 0.999

Cc1ccc(NC(=O)c2c(F)cccc2Cl)c(C(=O)Nc2ccc(F)cc2)c1
inactive: [3] 0.993 | [4] 0.998 | [1] 1.02 | [5] 1.02 | [6] 0.987 | [7] 1.02 | [8] 1.01 | [2] 1.06 | [9] 0.976 | [10] 1.02 | [11] 1.01 | [12] 0.868 | [13] 0.995 | [14] 1.03 | [15] 0.933 | [16] 1.01 | [17] 1 | [18] 1 | locus YMR307W, strain GAS1, active compounds read low 1.1 | [19] 1.03 | [20] 1.02 | [21] 0.997 | [22] 1 | [23] 1.02 | [24] 0.952 | [25] 1.03 | [26] 1.05

Cc1ccc(NS(C)(=O)=O)cc1N=Cc1ccc(Cl)c(Cl)c1
inactive: [3] 0.989 | [4] 1 | [1] 0.965 | [5] 0.879 | [6] 1.02 | [7] 0.996 | [8] 1 | [2] 0.891 | [9] 1.03 | locus YJL187C, strain SWE1, active compounds read low 1.01 | [10] 0.989 | [11] 0.965 | locus YKL190W, strain CNB1, active compounds read low 0.999 | [12] 0.984 | [13] 1.02 | [14] 1.01 | [15] 0.951 | [16] 0.994 | [17] 1.01 | [18] 0.988 | locus YNL128W, strain TEP1, active compounds read low 0.976 | [19] 0.986 | [20] 0.866 | [21] 1 | [22] 0.983 | [23] 0.959 | [24] 0.991 | [25] 0.993 | [26] 0.706
